About 3,500 (1.8%) of roughly 190,000 compounds were called active. Many of the other results were omitted from the sample, so actives are more common in it than they were. Values without a mark were called inactive.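 The calls were made as follows: active = inhibition above a set limit, 3 SD over mean compound inhibition (cut at about 8.4% in these data); inactive = the rest.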
Experiment: RAM signaling blockers in budding yeast – dse1pr::URA3 reporter, 5-FOA selection, primary screen (AID 868);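 also: 0% = DMSO-only wells with no growth and 100% = 10 µM 1-NA-PP1 full growth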
Conditions: S. cerevisiae dse1pr::URA3 reporter, 5-FOA growth OD615, 2 d; at 50 µM; stronger effect = higher value; analog-sensitive cbk1-as2 kinase mutant strain

Row | Compound | inhibition
1 | CCCC(=O)OCC(=O)Nc1cc(Cl)ccc1[N+](=O)[O-] | 0.82%
2 | CS(=O)(=O)N1CCc2cc(C(=O)Nc3ccccc3)ccc21 | 3.82%
3 | O=c1cnnc(Nc2ccccc2F)[nH]1 | 0.79%
4 | Cc1ccc(-c2noc(CSc3nnc(-c4ccncc4)n3-c3ccc(F)cc3)n2)cc1 | 2.42%
5 | COc1cccc(NS(=O)(=O)c2ccc3[nH]cc(C(=O)NCCCOC(C)C)c(=O)c3c2)c1 | 9.49% (active)
6 | COc1ccc(-c2noc(-c3cccc(OC)c3OC)n2)cc1OC | 8.94% (active)
7 | O=C(CCS(=O)(=O)Cc1ccccc1)Nc1ccc2c(c1)OCCO2 | 3.16%
8 | COC(=O)c1ccc(C2C(Oc3ccccc3C)C(=O)N2CCc2ccc(OC)c(OC)c2)cc1 (centres undefined) | 12.4% (active)
9 | O=C(/C=C/c1ccc(Cl)c([N+](=O)[O-])c1)c1cccnc1 | 1.34%
10 | C=CCn1c(CNC(=O)c2ccco2)nnc1SCC(=O)c1ccc(OC)cc1 | -1.14%
11 | CC(NC(=S)NC1CCCCC1)C(c1ccccc1)N1CCOCC1 (centres undefined) | 0.28%
12 | Cc1ccc(N2CCN(C3=NC(=O)/C(=C\c4cccs4)S3)CC2)cc1 | 2.02%
13 | O=C(Nc1ccn(Cc2ccccc2)n1)c1cccc(F)c1 | 0%
14 | CC(C)Oc1ccc(CCc2n[nH]c(=S)n2Cc2ccccc2)cc1 | 6.59%
15 | COc1ccc(C(=O)C[n+]2ccc(C)cc2)cc1 | 0.48%
16 | COc1cc(/C=C/C(=O)OCC(=O)Nc2cccc(Oc3ccccc3)c2)ccc1O | 7.29%
17 | CN1C(=O)/C(=C\c2cc(Br)cs2)c2ccccc21 | 8.8% (active)
18 | O=C(CSc1nc(-c2ccccc2)cs1)Nc1cccc([N+](=O)[O-])c1 | 11.7% (active)
19 | O=C(NCc1ccco1)c1nc(-c2ccccc2)n(-c2ccccc2)n1 | 0.66%
20 | Cc1cc(/C=C2/C(=N)N3C(=NC2=O)SN=C3S(C)(=O)=O)c(C)n1-c1ccccc1 | 4.35%
21 | CCO/N=C(/C)c1c(O)cc(-c2ccccc2)n(-c2ccccc2)c1=O | 4.11%
22 | CCOCC(=O)Nc1sc2c(c1C(=O)OCC)CCCC2 | 2.1%
23 | Nc1nc(-c2sc3nc4c(cc3c2N)CCCC4)nc(N2CCOCC2)n1 | 5.88%
24 | CN(c1ccccc1)c1ccc(/C=c2\s/c(=C(/C#N)C(=O)C(C)(C)C)n(Cc3ccco3)c2=O)cc1 | 22.5% (active)

Row | Compound | inhibition
25 | Cc1ccccc1NS(=O)(=O)CCCCC(Cl)(Cl)Cl | 1.86%
26 | O=c1oc2ccccc2cc1-c1csc(Nc2ccc(O)cc2)n1 | 11.1% (active)
27 | O=C(COC(=O)c1cnccn1)Nc1cccc2ccccc12 | -0.14%
28 | CCOC(=O)Cc1cc(=O)[nH]c(=O)[nH]1 | -0.76%
29 | CC(NC(=O)COC(=O)C1CCN(S(=O)(=O)c2ccccc2C(F)(F)F)CC1)c1ccccc1 (centres undefined) | 8.48% (active)
30 | CSc1nc2ccc(NC(=O)c3c(F)cccc3F)cc2s1 | 4.89%
31 | COC(=O)C1=C(C)N(C)C(=S)NC1c1cc(OC)ccc1OC (centres undefined) | 0.25%
32 | COC(=O)Cc1ccc(N(Cc2ccccc2F)S(=O)(=O)c2ccc(Br)cc2)cc1 | 6.05%
33 | Cc1ccc(C(=O)NCCNS(=O)(=O)c2ccccc2)cc1 | 0.27%
34 | O=C(CSCc1ccc(Br)cc1)Nc1ccc(S(=O)(=O)N2CCCCCC2)cc1 | 19.5% (active)
35 | Clc1ccc2nc(CSc3ccccc3)cn2c1 | 0.13%
36 | Cc1cc(/C=C2/SC(=O)N(CC(=O)OC(C)C)C2=O)c(C)n1C | 4.99%
37 | O=C(COC(=O)c1ccc(Cl)nc1)NCc1cccs1 | 1%
38 | COc1ccc(N2CCN(C(C)=C3C(=O)c4ccccc4C3=O)CC2)cc1 | -1.52%
39 | CCOC(=O)c1cc2sccc2n1Cc1ccc(C#N)cc1 | 8.47% (active)
40 | Cc1cccc(NC(=O)Cn2c(=O)n(Cc3ccccc3)c(=O)c3c(C)c(C)sc32)c1 | 2.47%
41 | NC(=O)C[n+]1cccc(C(N)=O)c1 | 1.51%
42 | CCOc1ccc(Cn2c(SCCCCC#N)nc3c2c(=O)n(C)c(=O)n3C)cc1OCC | 1.06%
43 | C=C(C)C1CC=C(C)/C(=N/NC(=O)CCCNc2cccc(C)c2)C1 (centres undefined) | 0.96%
44 | O=C1/C(=C/c2cccs2)CCc2ccccc21 | -0.39%
45 | O=C(Cc1coc2ccc3ccccc3c12)NCc1cccs1 | 1.23%
46 | CN(C)c1nnnn1-c1ccc(Cl)cc1 | -0.37%
47 | CN(C)CCOc1cccc(Br)c1 | 1.41%
48 | Cc1ccccc1CN1C[C@@H]2C[C@@H](c3ccc4nsnc4c3)N3CCC[C@@]23C1=O | 1.56%

Row | Compound | inhibition
49 | COC(=O)C(C)NC(=O)COc1ccc2ccccc2c1 (centres undefined) | 1.01%
50 | CCN(C(=O)CSc1nc2ccccc2n1CC)C1CCS(=O)(=O)C1 (centres undefined) | 0.65%
51 | C/C(CC(=O)N1CCN(C=O)CC1)=N\NC(=O)c1ccc(Br)cc1 | 2.35%
52 | O=C(COC(=O)Cn1cnc2ccccc2c1=O)NCc1ccccc1Cl | 0%
53 | N#C/C(=C(/O)COc1cccc2ccccc12)c1nc2ccccc2[nH]1 | 2.62%
54 | COc1ccc2cc(CCl)c(Cl)nc2c1 | 0.27%
55 | Cc1cc2ccccc2n1CCNC(=O)COc1ccc2ccccc2c1 | 11.6% (active)
56 | CCC(C(=O)Nc1ccc(C(C)C)cc1)c1ccccc1 (centres undefined) | 3.4%
57 | FC(F)(F)c1cnc(Oc2ccccc2-c2nnc(-c3ccc(Cl)cc3)o2)c(Cl)c1 | 4.37%
58 | Cc1ccc(CCC(=O)Nc2ncc(Cc3cc(Cl)ccc3Cl)s2)o1 | 14% (active)
59 | Cc1ccc(S(=O)(=O)NNC(=O)Nc2cccc3ccccc23)cc1 | 8.69% (active)
60 | COc1c(Br)cc2c(C)c(C(=O)N3CCOCC3)oc2c1Br | 13.5% (active)
61 | CCOc1ccc(/C=N/OCC(=O)NCc2cccs2)cc1 | 0.76%
62 | Cc1ccc2nc(COc3ccc(N(C)S(=O)(=O)c4ccccc4)cc3)cc(=O)n2c1 | 2.17%
63 | CCOC(=O)CSC1=C(C#N)C(c2sccc2C)CC(=O)N1 (centres undefined) | 0%
64 | CC1CCCN(CC(O)COCc2ccccc2)C1 (centres undefined) | 3.48%
65 | COc1cc(C(=O)Nc2cc(C(F)(F)F)ccc2N2CCOCC2)ccc1O | 0.55%
66 | O=C(CC(=O)N/N=C\c1ccc(F)cc1)NCCc1ccccc1 | 0.75%
67 | Cc1nn(-c2ccccc2)c(C)c1/C=C/C(=O)OC(C)C(N)=O (centres undefined) | 1.08%
68 | COc1cccc(-c2nn(C)c3sc(C(=O)N4CCN(c5ccccc5)CC4)cc23)c1 | 8.94% (active)
69 | COc1cc(/C=C2/C(=O)ON=C2C)ccc1OCc1ccccc1F | 11.4% (active)
70 | CC(C)(C)n1nnnc1C(c1cccs1)N(Cc1cccnc1)CC1CCCO1 (centres undefined) | 4.18%
71 | COc1ccc(F)c(-c2nc(CN3CCC(c4ccccc4)CC3)c(C)o2)c1 | 1.5%
72 | O=C(C1=C[C@H](c2ccc(C(F)(F)F)cc2)C[C@H](OCc2ccc(CO)cc2)O1)N1CCN(Cc2ccccc2)CC1 | 2.29%

Row | Compound | inhibition
73 | CC(=O)c1cccc(-n2nnnc2SCC(=O)NNC(=O)C2CCCCC2)c1 | 3.03%
74 | COc1ccc(-n2cnnc2SCC(=O)Nc2cccc([N+](=O)[O-])c2)cc1 | 1.48%
75 | O=C(C(=O)N1CCc2ccccc2C1)N1CCc2ccccc2C1 | -0.82%
76 | COc1ccc(CCNc2cc(C)nc3c(-c4ccc(Cl)cc4)c(C)nn23)cc1OC | -0.42%
77 | Cc1ccc(C(=O)/C=C/Nc2ccc(S(=O)(=O)Nc3onc(C)c3C)cc2)cc1 | 11% (active)
78 | CN1CCNC(=O)C1CC(=O)N1CC=C(c2ccc(F)cc2)CC1 (centres undefined) | -0.5%
79 | O=C(NC(=S)Nc1ccc(S(=O)(=O)N2CCOCC2)cc1)c1ccccc1[N+](=O)[O-] | 3.57%
80 | FC(F)(F)c1cccc(Cc2noc(CN3CCC(N4CCCCC4)CC3)n2)c1 | 0.6%
81 | CCNC(=S)N1CCC(c2nc3cc(C)c(C)cc3[nH]2)CC1 | -0.13%
82 | CCOc1ncccc1C(=O)OCC(=O)NC1CC1 | -0.99%
83 | COc1ccccc1N1CCN(C(=O)c2cc3c(-c4ccc(Cl)cc4)nn(C)c3s2)CC1 | 5.62%
84 | O=C(O)c1n[nH]nc1-c1ccccc1 | 0.27%
85 | N#C/C(=C\c1ccccc1C(F)(F)F)C(=O)Nc1ccccc1F | 1.21%
86 | C=CS(=O)c1sc(Cl)c(N2CCOCC2)c1[N+](=O)[O-] (centres undefined) | -1.6%
87 | C=C(C)c1cccc(C(C)(C)NC(=O)NCCN(CC)CC)c1 | 1.45%
88 | Nc1cc(C(F)(F)F)ccc1N1CCOCC1 | 2.42%
89 | O=C(NCc1cccs1)C(=O)NCC1OCCCN1S(=O)(=O)c1ccc(F)cc1 (centres undefined) | 3.25%
90 | CCOC(=O)C(C)n1nc(-c2ccccc2)c2ccccc2c1=O (centres undefined) | 0.13%
91 | COc1cc(-c2nc(-c3ccncc3)no2)cc(OC)c1OC | 1.83%
92 | O=C(Nc1nc(-c2cccnc2)cs1)c1ccccc1F | -0.37%
93 | COc1ccc(Cl)cc1C(=O)NNC(=S)NC1CCCC1 | 0%
94 | CCOC(=O)c1c(NC(=O)CCC(=O)NCc2ccco2)sc2c1CCCC2 | 9.97% (active)

Reference: PubChem BioAssay AID868 (SRMLSC, 2007)
